# Experimental data taken from the supplement of paper PMC6555819.
# Experiments:
# Assay in all cases: PBM binding z-score (relative to random genomic background probes); higher = stronger binding; sequences stand for … in GC…GCGATTGACAGCGTAGAATGAAGG
# [1] = system: PPARg:RXRa DBDmut IVT, anti-RXR (DBD mutation: RXRa K156A/R161A, NR concentration 270 nM, RXRa partner concentration 90 nM)
# In short: (§1)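 The probes on custom Agilent 4×180K protein-binding microarrays were double-stranded, with 34-nt variable regions bearing direct-repeat seeds, single-nucleotide variants, half-site ablations and random human genomic background sequences. Incubation lasted 1 h with ligand-free nuclear receptor dimers in PBS pH 7.4, 2% milk, 0.02% Triton X-100, 1 mM DTT, 0.2 mg/mL BSA and 0.4 mg/ml salmon testes DNA. Antibodies against each partner (one per run) detected bound dimers, and fluorescence scans were regression-normalized. Binding z-scores take the random background probes as reference.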
# [2] = system: PPARg:RXRa IVT, anti-PPARg (NR concentration 270 nM, RXRa partner concentration 90 nM)
# In short: as §1
# [3] = system: PPARg DBDmut:RXRa IVT, anti-PPARg (DBD mutation: PPARg1 K132A/R137A, NR concentration 270 nM, RXRa partner concentration 90 nM)
# In short: as §1
# [4] = system: PPARg DBDmut IVT, anti-PPARg (DBD mutation: PPARg1 K132A/R137A, NR concentration 270 nM)
# In short: as §1
# [5] = system: PPARg homodimer (NR concentration 180 nM)
# In short: as §1
# [6] = system: PXR:RXRa (NR concentration 270 nM, RXRa partner concentration 90 nM)
# In short: as §1
# [7] = system: PXR homodimer (NR concentration 270 nM)
# In short: as §1
# [8] = system: RARa:RXR (NR concentration 270 nM, RXRa partner concentration 90 nM)
# In short: as §1
# [9] = system: RARa homodimer (NR concentration 270 nM)
# In short: as §1
# [10] = system: RARb:RXRa (NR concentration 270 nM, RXRa partner concentration 90 nM)
# In short: as §1
# [11] = system: RARb homodimer (NR concentration 270 nM)
# In short: as §1
# [12] = system: RARg:RXRa (NR concentration 270 nM, RXRa partner concentration 90 nM)
# In short: as §1
# [13] = system: RARg homodimer (NR concentration 270 nM)
# In short: as §1
# [14] = system: RXRa DBDmut IVT, anti-RXR (DBD mutation: RXRa K156A/R161A, NR concentration 90 nM)
# In short: as §1
# [15] = system: RXRa homodimer (NR concentration 180 nM)
# In short: as §1
# [16] = system: THRa:RXRa (NR concentration 90 nM, RXRa partner concentration 90 nM)
# In short: as §1
# [17] = system: THRa homodimer (NR concentration 90 nM)
# In short: as §1
# [18] = system: VDR homodimer (NR concentration 270 nM)
# In short: as §1
Sequence,PBM binding z-score [1],PBM binding z-score [2],PBM binding z-score [3],PBM binding z-score [4],PBM binding z-score [5],PBM binding z-score [6],PBM binding z-score [7],PBM binding z-score [8],PBM binding z-score [9],PBM binding z-score [10],PBM binding z-score [11],PBM binding z-score [12],PBM binding z-score [13],PBM binding z-score [14],PBM binding z-score [15],PBM binding z-score [16],PBM binding z-score [17],PBM binding z-score [18]
ATATGTTGGTTAAGGGTCATTCAGGTTGGTTCGC,1.61,3.8,1.51,1.87,4.23,5.21,3.35,4.73,3.39,3.39,3.84,4.07,3.25,2.11,4.9,3.25,2.24,4.89
ATACCAAGGTGATCGCGAGGTCGTTGATACTAAC,0.441,1.35,0.0109,0.101,0.588,3.17,1.13,1.84,-0.462,1.24,1.51,2.37,0.886,0.551,1.42,3.11,1.61,2.67
CCGACTGGGGCATACGGTTACCATAAGCCAGCCC,2.5,2.15,-0.604,-1.2,0.276,-0.401,-0.646,-0.126,-0.0238,0.496,0.117,0.0936,0.374,-0.766,0.369,-0.473,-0.389,-0.653
CCGACTGGGGCAGAAAGGCTACCATACCATCCGG,0.897,0.918,-0.746,-1.37,-0.0679,-0.836,-0.377,-0.589,0.0496,0.362,0.243,-0.0591,-0.0697,-0.996,-0.122,-0.836,-0.539,-0.212
GAATATAGGTAATACAAGGTGAAAGTCCGATTGT,6.67,6.08,2.27,1.21,1.32,0.776,0.722,1.33,1.55,0.909,1.27,0.944,0.872,0.644,0.89,4.2,1.38,0.435
CCTAGTTGGTCAGGAGCTCACACACCGGATATGA,0.512,0.377,0.181,-0.1,0.317,-0.386,-0.151,-0.201,0.575,0.469,0.161,0.446,0.601,-0.0483,0.0648,-0.298,-0.103,0.545
GCTATTAGTTGAAAGGGCAACCGCATGATTCTCG,0.567,1.26,-0.261,-0.166,1.06,0.577,0.17,1.39,0.567,1.71,1.73,1.4,1.04,0.935,1.29,0.332,-0.105,0.195
CCTACTGGGCCCCGAAAGGTCATTGATTCAGTGA,0.503,2.11,-1.53,-0.961,2.6,4.66,1.26,5.15,1.3,3.6,4.21,4.35,3.23,-0.457,4.99,3.04,1.03,1.81
CCTACTGGGCCATCAAGTCATTGATATCAACGTT,3.82,3.91,-0.107,0.228,0.653,-0.138,-0.334,0.32,0.00429,0.23,0.27,0.122,0.368,0.0115,-0.103,-0.116,-0.0575,-0.205
ACTTACGGGTCAACGAGTTTATAGCACGCGTATA,3.67,3.98,1.94,1.27,1.4,5.9,9.25,4.24,0.513,4.14,3.4,5.13,5.14,3.3,5.62,3,0.511,6.13
CCTTACGGGTCAAGGTTATAGGACGGGTGGTACG,1.92,3.64,0.411,-0.184,2.15,3.39,0.631,4.15,0.493,4.13,3.29,4.91,5.12,0.475,5.36,3.06,0.968,1.51
GATACAGGGTCAGCTAGTGGCCAGAGTATGGAAA,1.03,2.29,-0.052,-0.0645,1.79,1.89,0.153,3.05,-0.0625,3.69,2.79,4.73,4.32,1.25,3.81,2.46,0.162,0.556
TCTAGTTGGTCAAAGGTTACACACTCGAAATGCG,3.09,4.81,1.41,2.3,3.48,3.45,1.04,4.79,2.25,2.88,2.96,4.04,2.46,1.54,4.59,2.37,1.01,1.23
GCGACTGGGGCTTCAGCAGGTTACCATAACTTAA,0.693,0.216,-0.978,-1.13,0.227,-0.117,-0.245,0.339,-0.857,-0.108,0.521,-0.404,-0.463,-0.297,0.00147,0.733,-0.0641,-0.284
CCGACTGGGGCATAAGGTGACCATAAGCCAGCCC,2.39,3.15,-0.511,-1.28,0.186,-0.504,-0.373,0.332,-0.248,1.23,1.26,0.678,0.621,-1.25,0.516,1.7,0.792,-0.621
ATCTCTAGGTAAAAGTTCAGTGCATCCCGAGGAT,1.88,3.85,0.957,1.05,1.6,2.28,2.08,1.69,1.4,2.36,2.59,1.85,1.81,0.951,1.49,1.43,0.48,2.21

Sequence,PBM binding z-score [1],PBM binding z-score [2],PBM binding z-score [3],PBM binding z-score [4],PBM binding z-score [5],PBM binding z-score [6],PBM binding z-score [7],PBM binding z-score [8],PBM binding z-score [9],PBM binding z-score [10],PBM binding z-score [11],PBM binding z-score [12],PBM binding z-score [13],PBM binding z-score [14],PBM binding z-score [15],PBM binding z-score [16],PBM binding z-score [17],PBM binding z-score [18]
GCTAGCAGGCCATTTGGGTCATTCAATGACGGGC,2.06,2.04,-1.48,-1.11,-0.184,0.822,0.976,0.854,-0.862,1.28,1.64,0.979,1.01,0.394,0.908,1.82,0.24,1.21
CAAACTAGGTCAAACGTCAAAGTCGAGCCAACCA,8.33,8.65,4.47,4.15,2.05,2.38,0.241,3.65,0.354,4.21,2.99,4.6,4.53,2.28,4.16,3.13,0.831,1.04
ACCGAAAGGTCGAGGTGAGTATAGAGAAAGGGAA,0.771,2.17,0.276,0.807,1.13,2.31,0.286,3,0.981,4.17,2.81,4.28,4.43,0.832,4.35,2.94,0.707,0.402
CGTCCAAGGTCATAGGAGGTAAGTGAAGACAGAT,2.54,3.38,0.738,0.602,2.39,4.29,1.22,3.98,1.57,4.88,3.21,5.58,5.93,3.37,5.29,4.6,2.43,2.6
ACTTACGGGTCATCGAGGTTATAGCACGCGTATA,2.89,4.16,1.78,1.14,2.09,5.14,4.1,4.92,1.11,4.11,3.64,5.43,4.96,2.98,6.18,4.03,1.28,4.26
CCTTACGGGTCACGAGGTTATCGCACGACGAGCG,4.34,5.24,1.36,0.803,3.23,4.75,0.615,6.45,0.798,4.5,4.01,6.31,5.55,1.96,7.47,3.72,1.12,2.04
GCGACTGGGGCATCAGCAGGTTTCCATAACTTAA,3.74,2.62,-1.63,-0.793,0.145,-0.54,-0.0807,-0.096,-0.582,0.524,0.345,-0.102,-0.261,0.099,-0.0783,-0.0527,-0.144,0.168
CCGAGTAGGTTATGGGGCTTTCAGGCAACGGTGA,3.12,2.84,-0.365,-0.667,0.638,-0.191,-0.0344,-0.019,0.153,0.525,0.416,0.0177,0.1,-0.273,0.293,0.519,0.657,0.00532
ATCGAAAGGTCGAGGTGAGTCTAGAGAAAGGGAA,0.536,2.56,0.697,0.961,1.92,3.05,0.144,3.67,0.714,4.31,2.89,4.34,4.48,0.715,4.46,3.01,0.76,0.695
ACAGACAGATGAGTGAAGGTAACTCAGCTGGACG,-0.101,0.00181,0.781,0.138,0.692,-0.0478,0.186,0.101,0.524,-0.14,-0.259,0.311,0.543,-0.223,0.367,0.16,-0.331,-0.0316
CCTACTGGGCCACGAAATGTCATTGATTCAGTGA,6.24,5.34,0.216,-0.527,0.759,-0.308,-0.533,0.0426,-0.591,0.57,0.607,0.2,0.479,-0.374,-0.0138,0.211,-0.319,-0.54
GCTTACGGGTCAAAGGTTATAGCGTGAATAGAAT,4.36,6.22,1.03,1.18,2.67,5.96,0.264,7.96,0.595,4.33,3.29,6.87,4.52,2.22,9.28,3.83,0.134,1.44
ATATGTAGGTTAGCTGGTGTCATTCAGACTAGGC,6.77,6.16,2.14,1.6,1.06,1.65,0.392,1.44,0.23,0.987,0.884,0.888,0.979,0.243,0.936,2.52,-0.1,0.617
CGTCCAAGGTCAGCTGGTCAGTGAAAGCGACGTG,2.4,2.17,0.5,-0.832,2.63,2.67,-0.135,3.24,1.47,4.79,3.87,5.3,6.1,2.64,3.99,3.46,1.76,0.478
TCTAGCAGGCGAGAGGGTCACTCAAGAGGTACGG,0.656,-0.139,-0.781,-0.425,0.125,1.47,-0.472,2.24,-0.11,1.81,2.17,2.04,1.83,-0.024,2.15,1.52,-0.333,0.103
